# The full ranking holds about 8,300 sequences; the median of “log2 fold change of degron read counts, EGFP-low vs EGFP+ sorted cells (limma voom), compound-induced degradation” is about -1.1, and the highest 2% start at about 3.2. For the sample, the highest values were picked, then their nearest neighbours and some sequences at random.
# T1: CRBN, Q96SW2
# T1 chain: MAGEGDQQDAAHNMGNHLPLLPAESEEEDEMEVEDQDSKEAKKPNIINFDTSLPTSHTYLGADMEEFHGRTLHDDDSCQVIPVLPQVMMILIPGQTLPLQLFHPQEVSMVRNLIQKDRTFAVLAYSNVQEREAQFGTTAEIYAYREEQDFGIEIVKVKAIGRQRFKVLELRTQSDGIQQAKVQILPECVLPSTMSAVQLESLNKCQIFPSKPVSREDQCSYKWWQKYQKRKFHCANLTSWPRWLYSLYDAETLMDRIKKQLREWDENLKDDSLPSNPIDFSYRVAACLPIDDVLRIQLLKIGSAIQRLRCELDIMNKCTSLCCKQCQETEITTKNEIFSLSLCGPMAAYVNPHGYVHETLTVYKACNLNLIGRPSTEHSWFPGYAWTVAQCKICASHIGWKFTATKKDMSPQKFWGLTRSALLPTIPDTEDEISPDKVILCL
# Biological target: T1, CRBN, Q96SW2
# Assay: log2 fold change of degron read counts, EGFP-low vs EGFP+ sorted cells (limma voom), compound-induced degradation; higher = more compound-induced degradation of the degron-EGFP fusion; degrons are variants of IKZF1/3 zinc finger 2; compound dose not given here
# Conditions: Jurkat, 18 h
# [1] = compound: compound 19 (5-tert-butyl-thalidomide)
# [2] = compound: compound 22 (5-morpholino-thalidomide)
# [3] = compound: compound 33 (diphenyl IMiD analogue)
# 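Further: pooled lentiviral library of zinc finger degron-EGFP fusions in mCherry-positive Jurkat cells, FACS-sorted after compound exposure, with degron abundance counted by next-generation sequencing.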
Sequence,log2 fold change of degron read counts [1],log2 fold change of degron read counts [2],log2 fold change of degron read counts [3],log2 fold change of degron read counts (compound: thalidomide)
"FICEICGAYFTQKGNLLRHIKL [46F_47I_49E_50I_52G_53A_54Y_55F_67L_, Q9UKT9]",-0.272,1.41,2.34,2.12
"FYCEICGAYFTQKGNLLRHIKL [46F_47Y_49E_50I_52G_53A_54Y_55F_67L_, Q9UKT9]",3.25,2.89,2.12,0.307
"FACEICGAYFTQKGNLLRHIKL [46F_47A_49E_50I_52G_53A_54Y_55F_67L_, Q9UKT9]",3.17,1.39,0.71,0.202
"FRCEICGAYFTQKGNLLRHIKL [46F_47R_49E_50I_52G_53A_54Y_55F_67L_, Q9UKT9]",-0.965,-0.721,0.747,1.98
"FWCEICGAYFTQKGNLLRHIKL [46F_47W_49E_50I_52G_53A_54Y_55F_67L_, Q9UKT9]",3.24,2.92,1.88,0.14
"FGCEICGAYFTQKGNLLRHIKL [46F_47G_49E_50I_52G_53A_54Y_55F_67L_, Q9UKT9]",1.74,0.231,2.58,0.883
"FHCDQCGACFTQKGNLLRHIKL [46F_47H_49D_50Q_52G_53A_54C_55F_67L_, Q9UKT9]",-1.69,-1.96,-2.17,-2.89
"FICPICGAIFTQKGNLLRHIKL [46F_47I_49P_50I_52G_53A_54I_55F_67L_, Q9UKT9]",-1.09,0.608,1.82,1.64
"FICPICGRHFTQKGNLLRHIKL [46F_47I_49P_50I_52G_53R_54H_55F_67L_, Q9UKT9]",-1.55,-0.572,-0.548,0.569
"FYCDVCGATFTQKGNLLRHIKL [46F_47Y_49D_50V_52G_53A_54T_55F_67L_, Q9UKT9]",2.06,2.82,0.691,-1.49
"FRCEVCGARFTQKGNLLRHIKL [46F_47R_49E_50V_52G_53A_54R_55F_67L_, Q9UKT9]",-1.49,-2.37,-0.456,0.516
"FTCEVCGARFTQKGNLLRHIKL [46F_47T_49E_50V_52G_53A_54R_55F_67L_, Q9UKT9]",1.77,3.04,1.75,3.26
"FTCEVCGALFTQKGNLLRHIKL [46F_47T_49E_50V_52G_53A_54L_55F_67L_, Q9UKT9]",-0.893,-0.862,0.362,0.612
"FSCEVCGARFTQKGNLLRHIKL [46F_47S_49E_50V_52G_53A_54R_55F_67L_, Q9UKT9]",3.53,2.6,0.369,2.08
"FHCEVCGARFTQKGNLLRHIKL [46F_47H_49E_50V_52G_53A_54R_55F_67L_, Q9UKT9]",2.39,2.38,0.473,0.568
"FTCNICGAGFTQKGNLLRHIKL [46F_47T_49N_50I_52G_53A_54G_55F_67L_, Q9UKT9]",0.378,0.88,1.61,1.21
"FSCEICGAEFTQKGNLLRHIKL [46F_47S_49E_50I_52G_53A_54E_55F_67L_, Q9UKT9]",1.69,0.708,0.218,0.0707
"FGCPICGAAFTQKGNLLRHIKL [46F_47G_49P_50I_52G_53A_54A_55F_67L_, Q9UKT9]",3.57,2.61,2.88,1.63
"FSCPICGAAFTQKGNLLRHIKL [46F_47S_49P_50I_52G_53A_54A_55F_67L_, Q9UKT9]",3.12,2.69,2.7,2.11
"FYCPICGAAFTQKGNLLRHIKL [46F_47Y_49P_50I_52G_53A_54A_55F_67L_, Q9UKT9]",2.86,3.24,2.38,0.578
"FVCPICGAAFTQKGNLLRHIKL [46F_47V_49P_50I_52G_53A_54A_55F_67L_, Q9UKT9]",1.31,2.85,2.04,3.03
"FWCPICGAAFTQKGNLLRHIKL [46F_47W_49P_50I_52G_53A_54A_55F_67L_, Q9UKT9]",3.12,3.3,2.33,1.2
"FHCPICGAAFTQKGNLLRHIKL [46F_47H_49P_50I_52G_53A_54A_55F_67L_, Q9UKT9]",3.05,2.78,2.28,1.19
"FKCPICGAAFTQKGNLLRHIKL [46F_47K_49P_50I_52G_53A_54A_55F_67L_, Q9UKT9]",2.04,-0.319,-1.26,1.01
"FQCPICGAAFTQKGNLLRHIKL [46F_47Q_49P_50I_52G_53A_54A_55F_67L_, Q9UKT9]",2.65,3.13,2.56,3.53
"FRCPICGAAFTQKGNLLRHIKL [46F_47R_49P_50I_52G_53A_54A_55F_67L_, Q9UKT9]",2.26,2.26,2.48,2.19
"FICPICGAAFTQKGNLLRHIKL [46F_47I_49P_50I_52G_53A_54A_55F_67L_, Q9UKT9]",0.268,3.15,2.21,2.78
"FFCPICGAAFTQKGNLLRHIKL [46F_47F_49P_50I_52G_53A_54A_55F_67L_, Q9UKT9]",3.15,3,2.18,1.33
"FNCPICGAAFTQKGNLLRHIKL [46F_47N_49P_50I_52G_53A_54A_55F_67L_, Q9UKT9]",2.96,1.85,0.954,1.13
